The results in this text go back to PubChem BioAssay (EPA / NIEHS).

Inconclusive results are not listed. Calls of active or inactive are those of the source. The calls were made as follows: active = hit-call score of the fitted dose curve at least 0.9, where 1 is the maximum; inconclusive = response in the unintended direction; inactive = score below 0.9.

Broadly, the AC50 is the concentration at which the activity in the assay is half-maximal.

Sequence of human CYP2C9, CYP2C9 (gene 1559) (P11712 whole entry, looked up): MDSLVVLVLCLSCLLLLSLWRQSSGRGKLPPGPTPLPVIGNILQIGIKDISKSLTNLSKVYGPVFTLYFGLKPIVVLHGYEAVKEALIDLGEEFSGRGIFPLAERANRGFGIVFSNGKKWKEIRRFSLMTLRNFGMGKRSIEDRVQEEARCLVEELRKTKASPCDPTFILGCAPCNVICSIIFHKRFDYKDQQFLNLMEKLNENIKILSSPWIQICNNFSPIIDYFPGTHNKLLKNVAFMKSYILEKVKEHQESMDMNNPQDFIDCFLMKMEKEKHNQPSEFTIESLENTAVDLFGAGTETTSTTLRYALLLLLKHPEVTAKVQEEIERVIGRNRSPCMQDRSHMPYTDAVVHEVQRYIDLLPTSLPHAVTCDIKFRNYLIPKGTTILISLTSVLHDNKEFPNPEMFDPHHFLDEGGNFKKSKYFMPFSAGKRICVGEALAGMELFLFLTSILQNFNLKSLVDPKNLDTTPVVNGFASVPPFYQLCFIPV

This assay concerns the target human CYP2C9, CYP2C9 (gene 1559) (UniProt P11712). Description: NVS_ADME_hCYP2C9: NovaScreen (NVS) CYP450-related Enzyme Activity (ADME) Assay for human CYP2C9 (AID 2283108). The method, then: NVS_ADME_hCYP2C9 is a biochemical, single-readout assay that uses extracted gene-proteins from SF9 in a cell-free assay. Measurements were taken 0.75 hour after chemical dosing in a 96-well plate.NVS_ADME_hCYP2C9 is one of one assay component(s) measured or calculated from the NVS_ADME_hCYP2C9 assay. It is designed to make measurements of enzyme activity, a form of enzyme reporter, as detected with fluorescence intensity signals by Fluorescence technology.Data from the assay component NVS_ADME_hCYP2C9 was analyzed into 1 assay endpoint. This assay endpoint, NVS_ADME_hCYP2C9, was analyzed in the positive analysis fitting direction relative to Acetonitrile as the negative control and baseline of activity. Using a type of enzyme reporter, loss-of-signal activity can be used to understand changes in the enzymatic activity as they relate to the gene CYP2C9. Furthermore, this assay endpoint can be referred to as a primary readout, because this assay has produced multiple assay endpoints where this one serves a enzymatic activity function. To generalize the intended target to other relatable targets, this assay endpoint is annotated to the cyp intended target family, where the subfamily is xenobiotic metabolism.
Binding assays used specific radioligands (tritiated, iodinated) with non-radioactive competitive displacement ligands in agonist or antagonist protocols (as indicated) and various reference compounds and inhibitors to titrate specific binding to receptors and transporters. Most enzyme assays (CYPs, kinases, phosphatases, proteases, HDACs) used recombinant protein and specific substrates (fluorescence mostly, some colorimetric and radioactive) and inhibitors, followed by a biochemical separation of substrate and product. All assays for the biochemical HTS were initially run in duplicate at a single concentration (10 uM for CYP450 assays and 25 uM for all others). […] Each assay was run with positive and negative controls, and concurrent controls on every plate. The follow-up (secondary) screen tested active chemical-pairs in concentration series, as well as a few additional assays not tested in the primary screen, some selected negative inactives, and several cases re-run in the concentration series for confirmatory purposes.
On to `Nc1ccc(N=Nc2ccccc2)cc1`, for which the AC50 was 7.26 µM (active).
Consider `Cc1cc(N=Nc2ccccc2C)ccc1N`, for which the AC50 was 4.5 µM (active).
The value for `[Cl-].[Cl-].[Hg+2]` was 3.68 µM (active).
In the case of `CC(C)(O)c1cnn2c(-c3ccc(F)c(-c4c(F)cccc4C#N)c3)cnc2n1`, the AC50 was 2.24 µM (active).
In the case of `O=[N+]([O-])C(Br)(CO)CO` it was 3.26 µM (active); in that of `Oc1ccc2ccc3cccc4ccc1c2c34`, 2.53 µM (active); in that of `CCC12COCN1COC2`, 3.73 µM (active).
In the case of `CS(=O)(=O)NC(=O)c1cc(Oc2ccc(C(F)(F)F)cc2Cl)ccc1[N+](=O)[O-]` it was 6.1 µM (active); in that of `CCNS(=O)(=O)C(F)(F)C(F)(F)C(F)(F)C(F)(F)C(F)(F)C(F)(F)C(F)(F)C(F)(F)F`, 0.226 µM (active).
The value for `ClCCOCCCl` was 15 µM (active); that for `CC(C)(C)C(O)(CCc1ccc(Cl)cc1)Cn1cncn1` (centres undefined) was 6 µM (active); that for `CCCCCCCCn1sccc1=O` was 7.51 µM (active).
With `COP(=S)(OC)SCN1C(=O)c2ccccc2C1=O`, the AC50 is 4.74 µM (active).
For `CCOC(=O)[C@]1(c2ccccc2)Oc2ccccc2[C@@H]1N`, the AC50 is 5.79 µM (active).
